Structures are written as SMILES. Activity calls are given as the source filed them.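 The calls were made as follows: active = visual image review flags a hit and inhibition of aggregation exceeds 20%; inconclusive = visual hit but inhibition at or below 20%; inactive = no hit on visual image review.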

The nature of the assay: inhibitors of mutant huntingtin aggregation, primary screen, imaging, exon1htt(103Q)mCFP cells, high-content imaging (AID 483).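 Also: compound exposure lasted 3 days before fixation.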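 As to nuclei count: percent of the per-plate median nuclei count of sample wells.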 To be noted: exon1htt(103Q)mCFP cell line, aggregate imaging, at 2 µM; inhibition of aggregation: stronger effect = higher value; nuclei count: measured here: cell count, toxicity.
Consider `CCCNC(=O)NC1C(NC(=O)NCCC)N(C)C(=O)N1C` (stereo not given), for which the inhibition of aggregation is -4.3% (inactive) and the nuclei count came out at 98.1%.

With `COc1ccccc1NC(=O)C(C)NS(=O)(=O)c1ccc(F)cc1` (stereo not given), the nuclei count was 108% and the inhibition of aggregation is -6.8% (inactive).

For `Cc1oc(-c2ccccc2F)nc1CS(=O)(=O)CC(=O)N1CCN(Cc2ccccc2)CC1`, the inhibition of aggregation was -23.9% (inactive) and the nuclei count was found to be 90.4%.

With `CCCOC(=O)c1[nH]c2c(c1C)C(=O)CC(c1ccc(OC)c(OC)c1)C2` (stereo not given), the inhibition of aggregation was 2.4% (inactive) and the nuclei count is 101%.

In the case of `N#Cc1c(-c2ccccc2)nc(N2CCCCCC2)[nH]c1=O`, the inhibition of aggregation is 1.9% (inactive) and the nuclei count came out at 102%.

Turning to `CCOc1ccc(-n2cc(C(=O)N3CCN(C)CC3)c3cc(OC)c(OC)cc3c2=O)cc1`, the inhibition of aggregation was 0.2% (inactive) and the nuclei count was determined as 99.4%.

For `Cc1ccc(CCNC(=O)C2CCCN(S(=O)(=O)c3cnc[nH]3)C2)cc1` (stereo not given), the nuclei count amounted to 99.1% and the inhibition of aggregation was -6.4% (inactive).

As for `Cc1cnc(C(=O)Nc2nnc(C(C)C)s2)cn1`, the nuclei count turned out to be 107% and the inhibition of aggregation was 10.8% (inactive).

For `COc1ccccc1NC(=O)Cn1nnc(-c2ccccc2NC(=O)c2ccco2)n1`, the nuclei count is 86.5% and the inhibition of aggregation was -19% (inactive).

As for `O=C1CCc2cc(S(=O)(=O)N3CCC(C(=O)NCc4ccccn4)CC3)ccc2N1`, the nuclei count came to 115% and the inhibition of aggregation was 32.3% (inactive).

`COc1ccc(OCCSc2nc3ccccc3n2CC(=O)O)cc1`: the inhibition of aggregation was -1.3% (inactive) and the nuclei count worked out at 108%.

Take `Cc1cccc(C(OC(=O)c2ccco2)C(=O)NCc2ccccc2)n1` (stereo not given): the nuclei count stood at 104% and the inhibition of aggregation was -7.2% (inactive).

For the molecule `CCCCN(CC)CCNC(=O)c1cc2c(C)nc3ccccc3c2o1`, the nuclei count was 103% and the inhibition of aggregation was -11.7% (inactive).

For the molecule `O=C(NC1CCCC1)C(c1ccco1)N(Cc1ccccc1)C(=O)c1csnn1` (stereo not given), the inhibition of aggregation was -6.3% (inactive) and the nuclei count turned out to be 97.6%.

For `CC(C)(C)NC(=O)NC(=O)COc1ccccc1C#N`, the inhibition of aggregation was -6.3% (inactive) and the nuclei count turned out to be 108%.

For the molecule `COc1cccc2cc(C(=O)C3=C(O)C(=O)N(CCCN4CCOCC4)C3c3ccncc3)oc12` (stereo not given), the inhibition of aggregation is -8.5% (inactive) and the nuclei count came out at 103%.

Turning to `CCOC(=O)N1CCN(c2cc(=O)n(-c3ccccc3Cl)c(=O)[nH]2)CC1`, the inhibition of aggregation is 12.5% (inactive) and the nuclei count amounted to 84.2%.

For the molecule `Cn1nnnc1SCC(=O)N1CCN(c2cccc(Cl)c2)CC1`, the nuclei count worked out at 94.4% and the inhibition of aggregation is 10.8% (inactive).

As for `CCOc1ccccc1OCC(=O)NCc1ccco1`, the nuclei count came out at 101% and the inhibition of aggregation was 2.9% (inactive).

Regarding `CCN1C(=O)C(C(=O)Nc2ccc(OC)cc2)C2CC1(C)Oc1ccccc12` (stereo not given), the inhibition of aggregation was -2% (inactive) and the nuclei count stood at 104%.

As to `O=C(Nc1ccc(Cl)cn1)c1cccnc1`, the inhibition of aggregation is 2.7% (inactive) and the nuclei count came out at 107%.

As to `CCOC(=O)CSc1nc2c(c(-c3ccc(C)o3)c1C#N)CCCC2`, the nuclei count came to 100% and the inhibition of aggregation is -20.4% (inactive).

`CCn1c(Cc2ccccc2)nnc1SCC(=O)Nc1cc(C)on1`: the inhibition of aggregation is 5.6% (inactive) and the nuclei count is 102%.

For `Cn1c(=O)[nH]c(=O)c2[nH]c(NCCCN3CCOCC3)nc21`, the nuclei count amounted to 92.2% and the inhibition of aggregation was 8% (inactive).

Turning to `CC1CCN(Cc2nc3c(c(=O)n(C)c(=O)n3C)n2Cc2cccc3ccccc23)CC1`, the inhibition of aggregation is 12.7% (inactive) and the nuclei count turned out to be 105%.

On to `Fc1cccc2sc(N3CCOCC3)nc12`, for which the inhibition of aggregation was 16.8% (inactive) and the nuclei count is 68.5%.

Take `Cc1cc(NC(=O)CSc2nc3c(c(=O)n2Cc2ccccc2)SC(C)C3)no1` (stereo not given): the inhibition of aggregation was -16.2% (inactive) and the nuclei count came out at 77.3%.

In the case of `Clc1ccc(CSc2nnc(Cn3cnc4ccccc43)o2)cc1`, the inhibition of aggregation is 20.9% (inactive) and the nuclei count amounted to 72.2%.

As to `O=C1c2ccccc2NC2CCCCCN12` (stereo not given), the inhibition of aggregation was -11% (inactive) and the nuclei count came to 108%.

On to `CCOc1ccc(-c2cc(C(=O)N3CCN(c4ccccn4)CC3)c3ccccc3n2)cc1`, for which the inhibition of aggregation was -11.8% (inactive) and the nuclei count is 86.4%.

In the case of `COc1ccc(Cn2nnnc2C(c2cccs2)N2CCOCC2)cc1` (stereo not given), the nuclei count came out at 98.8% and the inhibition of aggregation was -10.4% (inactive).

`CN1C(=O)CC(N2CCC(C(N)=O)(N3CCCCC3)CC2)C1=O` (stereo not given): the inhibition of aggregation is -7.1% (inactive) and the nuclei count came out at 111%.

On to `CC1CCCN(C(=O)c2cc3c(-c4ccc(Cl)cc4)nn(C)c3s2)C1` (stereo not given), for which the inhibition of aggregation is -30.1% (inactive) and the nuclei count is 104%.

Turning to `CCN1CCN(Cc2nc3c(c(=O)[nH]c(=O)n3C)n2Cc2ccccc2Cl)CC1`, the inhibition of aggregation is 7.9% (inactive) and the nuclei count came to 71.4%.

With `CS(=O)(=O)c1ccc2nc(NC(=O)C3C4C=CC(C4)C3C(=O)O)sc2c1` (stereo not given), the nuclei count worked out at 96.1% and the inhibition of aggregation is 0.5% (inactive).

Consider `NC(=O)c1c(NC(=O)CN2CCCC2)sc2c1CCCC2`, for which the nuclei count is 65.3% and the inhibition of aggregation was 5.3% (inactive).

`CCOc1ccc(C(=O)CN2CCN(S(=O)(=O)c3ccc(OC)cc3)CC2)cc1`: the inhibition of aggregation is -3.6% (inactive) and the nuclei count amounted to 106%.

`O=C1NC(=O)C(CC(=O)N(Cc2ccco2)C2(C(=O)NC3CCCC3)CCCCC2)N1` (stereo not given): the inhibition of aggregation is 28.8% (active) and the nuclei count is 106%.

As to `COCCn1c(SCC(=O)Nc2cccc(OC)c2)nnc1-c1ccc(Cl)cc1`, the nuclei count was 94.1% and the inhibition of aggregation is 8.5% (inactive).

For the molecule `CN(C)c1nc(Oc2ccc(=O)n(C)n2)nc(N2CCOCC2)n1`, the nuclei count was determined as 93.3% and the inhibition of aggregation is 17.6% (inactive).

Source of the values: PubChem BioAssay.
